In the library only some 3% were active in any assay of this set; here they are far more common.
USP1 inh – blocks the human USP1/UAF1 deubiquitinase complex; O94782; recombinant USP1/UAF1, Ub-Rhodamine cleavage fluorescence; Potency, µM (doses to about 57.1 µM), for inactives: at the highest dose activity change, negative = inhibition, hits mostly inhibitors; hit rate 0.23% among 390,000; AID 743255; further: on the % scale 0 is the no-effect control and ±100 the full control effect; nearly all actives have a fitted effect of over 60% in size
Target sequence (O94782 whole entry, looked up): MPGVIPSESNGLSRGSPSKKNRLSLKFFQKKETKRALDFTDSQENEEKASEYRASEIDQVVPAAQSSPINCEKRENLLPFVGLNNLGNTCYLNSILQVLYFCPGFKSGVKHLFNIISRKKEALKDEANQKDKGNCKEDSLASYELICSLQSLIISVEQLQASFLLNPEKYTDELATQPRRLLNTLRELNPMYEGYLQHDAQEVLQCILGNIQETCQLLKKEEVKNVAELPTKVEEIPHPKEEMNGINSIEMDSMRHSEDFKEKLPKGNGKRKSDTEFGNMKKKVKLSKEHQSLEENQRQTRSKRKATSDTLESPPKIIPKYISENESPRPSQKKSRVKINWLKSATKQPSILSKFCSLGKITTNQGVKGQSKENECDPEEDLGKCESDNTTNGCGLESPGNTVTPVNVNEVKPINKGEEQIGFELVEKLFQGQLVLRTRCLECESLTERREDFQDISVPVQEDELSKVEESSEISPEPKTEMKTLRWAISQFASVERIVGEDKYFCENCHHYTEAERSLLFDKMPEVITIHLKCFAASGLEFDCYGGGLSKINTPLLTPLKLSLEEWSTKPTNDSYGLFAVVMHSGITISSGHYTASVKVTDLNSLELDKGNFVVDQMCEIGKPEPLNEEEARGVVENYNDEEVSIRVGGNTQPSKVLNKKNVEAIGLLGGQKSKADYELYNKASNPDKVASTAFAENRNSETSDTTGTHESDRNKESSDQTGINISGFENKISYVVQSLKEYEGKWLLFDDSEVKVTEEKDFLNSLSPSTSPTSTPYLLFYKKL
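1 nM enzyme complex + cpd, 15 min RT; start with Ub-Rho 150nM final; kinetic fluorescence ex 480/em 540, 6 reads q60 s. Buffer 50mM HEPES pH 7.8, 0.5mM EDTA, 0.1 mg/ml BSA, 1mM TCEP, 0.01% Tween-20.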
KAT2A inh – inhibitors of human GCN5L2 histone acetyltransferase; Q92830; GCN5L2 HAT assay, ThioGlo1 CoA-SH fluorescence; Potency, µM (top dose mostly 58.9 µM), without a hit: at the top dose activity change, negative = inhibition, hits mostly inhibitors; hit rate 0.21% among 390,000; AID 504327; further: on the % scale 0 is the no-effect control and ±100 the full control effect
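Compounds, pin-transferred from DMSO stocks, meet 20nM GCN5L2 for 15 min before the reaction begins with H3(1-25) peptide (75uM) and acetyl-CoA (70uM). Thiol-reactive ThioGlo1 reports CoA release over 20 min at room temperature.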
PTAP TSG101 blk – blocks PTAP/TSG101 interaction to inhibit HIV-1 budding | Fluorescence polarization, FITC-PTAP peptide / Tsg101 binding | Potency, µM (top dose mostly 115 µM), for the others: at the highest dose activity change, negative = inhibition, actives largely listed as inhibitors | AID 493005 | Q99816 | 340,000 tested, under 10 active; active means well fitted inhibition curve with a large enough effect in the main read-out, with a control signal flat, not every such curve was filed as active; inconclusive means small, poorly fitted or top-dose-only effect, or effect the other way, or a change in a side signal; inactive means no such curve, though single readings can be large or run the other way; further: % of control where 0% means no effect
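FP read-out: FITC-PTAP peptide, 50 nM final, binding Tsg101 binding domain, 10 uM final; 20 min, r.t.; 10 mM HEPES pH 7.5, 0.15 M NaCl, 0.01% Tween 20, 3 mM EDTA, 0.1 mM TCEP.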
VDR inhibitor – vitamin D3 receptor (human) inhibition | P11473 | VDR-SRC2-3 peptide fluorescence polarization, 2 h | Potency, µM, inactives show max response, negative = inhibition, hits mostly inhibitors | hit rate 0.93% among 400,000; further: on the % scale 0 is the no-effect control and ±100 the full control effect
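Signal is fluorescence polarization, reporting how far test compounds block the interaction of VDR with the SRC2-3 coregulator peptide after a 2 h room-temperature incubation.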
PLK1 PBD inh – blocks phosphopeptide binding to human PLK1 polo-box domain; Plk1 PBD binding of FITC phosphopeptide, fluorescence polarization; Potency, µM, without a hit: max response, negative = inhibition, usual class: inhibitors; hit rate 2.8% among 360,000; AID 720504; P53350; further: series mostly up to about 57 µM; on the % scale 0 is the no-effect control and ±100 the full control effect; nearly all actives have a fitted effect of over 65% in size
An asterisk follows results filed as active; ? = inconclusive; · = no result shown; ! = not active in a repeat; [ ] = remark or other dose. Unless noted, the call rests on the fitted dose curve; in most records, active means well fitted curve in the direction sought with a large enough effect; inconclusive means small, poorly fitted or top-dose-only effect, or another doubt; inactive means no such curve, though single readings can be large; an effect the other way counts as inactive or inconclusive. Potency means the concentration at half of the fitted maximal effect.

SMILES | USP1 inh | KAT2A inh | PTAP TSG101 blk | VDR inhibitor | PLK1 PBD inh
COc1ccc(NC(=O)c2sc3nc(C(F)(F)F)cc(C)c3c2N)cc1OC | 3% | -19% | · | -9% | ·
Cc1nnc(NC(=O)C2c3ccccc3Oc3ccccc32)s1 | 2% | 0% | -1% | ? | 21µM*
N#Cc1c(-c2ccc(Cl)cc2)cc(-c2cccs2)nc1SCC(=O)O | -26% | -20% | -9% | ? | 17µM*
Cc1nn(-c2ccccc2)c2c1N(CC(=O)N1CCN(c3cccc(Cl)c3)CC1)C(=O)CS2 | ? | 19% | · | 2% | ·
Cc1cc(C)n(-c2nnc(Nc3ccc(C)c(Cl)c3)c3ccccc23)n1 | -24% | -19% | · | 8% | ·
O=c1[nH]c(=O)n(Cc2ccc(Oc3ccccc3)cc2)cc1Br | · | -3% | · | · | ·
COc1ccc(NC(=S)NCCc2ccccc2)c(C)c1 | -17% | -2% | -6% | 1% | -4%
Cn1c(NN)nc2sc3c(c2c1=O)CC(C)(C)OC3 | -13% | -8% | -4% | 7% | -7%
O=C(NNC(=S)NC(=O)c1ccccc1)c1ccc([N+](=O)[O-])cc1 | -1% | -24% | -1% | -10% | 27µM*
CCOC(=O)c1c(N)sc2c1CCS(=O)(=O)C2 | -7% | 3% | -9% | -3% | 27µM*
CCCN(CCC)Cc1cc(=O)oc2ccc3ccccc3c12 | · | · | · | · | 1%
CCCc1c(OCCCCc2nn[nH]n2)ccc(C(C)=O)c1O | -17% | 2% | -2% | 45µM* | -20%
Nc1c(S(=O)(=O)O)cc(NC(=O)c2ccccc2)c2c1C(=O)c1ccccc1C2=O | -18% | -17% | -20% | ? | 21µM*
C/C(Cl)=C/Cn1c(SCc2ccc(Cl)cc2)nc2c1c(=O)[nH]c(=O)n2C | -1% | 1% | 1% | ? | ?
O=C1CC(c2ccccc2)CC(O)=C1C=Nc1ccccc1 (stereo unspecified) | -21% | -11% | 0% | -1% | 24µM*
CC(C)C[C@@H](CN1CCCC1CN1C(=S)NC[C@@H]1Cc1ccc(O)cc1)N1C[C@H](Cc2ccc(O)cc2)N(CC2CCCCC2)C1=S (stereo partly specified) | -6% | · | 3% | -22% | 19µM*
CCOc1ccccc1CNC(=O)C1CCN(C(=O)N2CCOc3ccc(Cl)cc32)CC1 | -3% | -13% | · | -14% | ·
COc1ccc(S(=O)(=O)Nc2ccccc2C(N)=O)cc1OC | -23% | -3% | -9% | 10% | 1%
CCc1noc(-c2ccc(NCc3ccccc3)c([N+](=O)[O-])c2)n1 | -11% | 0% | · | 0% | ·
O=C(O)c1ccc(N2CC3CC(C2)c2cccc(=O)n2C3)c(NC(=S)Nc2ccc(Br)cc2)c1 (stereo unspecified) | -29% | -12% | -2% | ? | 19µM*
Cc1cc(C)cc(NC(=O)CSc2nc3sc4c(c3c(=O)[nH]2)CCCC4)c1 | -6% | 3% | · | 6% | ·
CC1=C(C(=O)Nc2cccc(C(F)(F)F)c2)C(c2ccccn2)n2ncnc2N1 (stereo unspecified) | -31% | 2% | · | -1% | ·
O=C(Nc1ccccc1)c1ccc(-c2ccccc2Cl)o1 | -17% | -12% | · | -4% | -15%
CN1CCc2cccc3c2[C@@H]1Cc1ccc(O)c(O)c1-3 | -10% | -12% | -9% | 32µM*! | ?
CNS(=O)(=O)c1cc(C(=O)O)ccc1OC | -10% | -7% | 0% | ? | 27µM*
SMILES | USP1 inh | KAT2A inh | PTAP TSG101 blk | VDR inhibitor | PLK1 PBD inh
Cc1cc(O)c(C(C)C)cc1N=Cc1ccccc1[N+](=O)[O-] | ? | · | -6% | 32µM* | -3%
O=C(Nc1cccc(Cl)c1Cl)c1csc([C@H]2C[C@H](O)[C@@H](CO)O2)n1 | · | · | · | · | -9%
Cc1cccc(OCc2nnc(N)s2)c1 | -14% | -6% | -6% | ? | 27µM*
N#CC(C#N)=Cc1cc2ccccc2nc1N1CCCCC1 | -23% | -8% | -1% | 71µM* | ?
CCCc1cnc2c(c1SCc1cccc(F)c1)c(=O)n(C)c(=O)n2C | ? | -9% | · | 6% | ·
O=[N+]([O-])c1ccc(S(=O)(=O)N2CCSC2c2ccco2)cc1 (stereo unspecified) | -27% | -13% | -1% | 79µM* | 12µM*
COc1ccc2c(C)c(CC(=O)N3CCN(C(=O)C4COc5ccccc5O4)CC3)c(=O)oc2c1 (stereo unspecified) | 1% | -5% | 1% | 2% | -9%
COC1=C(Br)C(=O)c2ncccc2C1=O | 0.89µM* | · | -2% | 3.5µM* | 1.9µM*
CCc1ccc(NC(=O)C(C)n2nc(C)c([N+](=O)[O-])c2C)cc1 (stereo unspecified) | -12% | 3% | -1% | 3% | -1%
CCOc1ccc(OCC(=O)OCn2c(SC)nnc(C)c2=O)cc1 | -15% | -6% | -3% | 3% | -7%
COc1cc2cc(CCCOC(=O)c3ccc4c(c3)OCO4)oc(=O)c2cc1OC | ? | -30% | -5% | 13% | -5%
CC1=CC(=O)Nc2ccccc2S1 | 22µM* | · | -2% | -15% | -17%
CCc1cccc(NC(=O)Cn2nc(-c3cc(C)ccc3C)ccc2=O)c1 | -21% | -4% | · | -10% | ·
C=CCN(CC=C)C(=S)NC(=O)/C=C/c1ccccc1 | -14% | 1% | -5% | 20µM* | 15µM*
CC(C)C[C@H](NC(=O)[C@@H]1CCCN1C(=O)[C@H](CO)NC(=O)[C@H](Cc1ccccc1)NC(=O)CNC(=O)[C@@H]1CCCN1C(=O)[C@@H]1CCCN1C(=O)[C@@H](N)CCCN=C(N)N)C(=O)O | · | 7% | · | 12% | ·
O=C1NC(=O)/C(=C\c2ccccc2Oc2ccc(F)c(F)c2)S1 | -10% | -13% | -4% | -9% | 27µM*
COc1ccc(-c2ccc(CN3C(C)C(=O)N(Cc4cn(CCC5OCCO5)nn4)CCS3(=O)=O)cc2)cc1 (stereo unspecified) | -29% | · | · | · | 42µM*
COc1cc2c3nnc(-c4ccc(F)cc4)c-3cn(Cc3cccc(C)c3)c2cc1OC | 32µM* | -7% | ? | 33% | ?
CC(C)(C)Cc1nnc(NC(=O)c2ccc([N+](=O)[O-])cc2)s1 | -3% | -2% | -3% | 4% | -2%
CSCCC1NC(=O)N(CC(=O)Nc2c(Cl)cc(Cl)cc2Cl)C1=O (stereo unspecified) | -4% | 2% | -3% | -10% | 8.4µM*
Cc1ccc(C(=O)NCC(=O)NCC(=O)OCC(=O)c2ccc([N+](=O)[O-])cc2)cc1 | -8% | 3% | -3% | 79µM* | -7%
C/C(=N\Nc1ccc(C(=O)O)cc1)c1ccc2c(c1)Nc1ccccc1S2 | -17% | -23% | -6% | -14% | 30µM*
Nc1[nH]c(=O)[nH]c(=O)c1N=Cc1ccccc1 | -20% | · | -24% | 71µM* | ?
C=CCn1c(N)c(C(=O)Nc2ccc(C)cc2)sc1=S | -8% | 0% | -9% | -3% | -13%
